# PubChem BioAssay
# Unmarked numbers belong to inactive results. For part of these data: Entries with a potency or affinity are not part of this list. Active and inactive are the calls of the source. Unless noted, the rule behind the calls is not given here.
# Key:
# [1] = antimalarial activity against Dd2 strain (AID 2302;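 active = growth inhibition above 50% at the single 2 µM test dose, taken to imply half-maximal potency below 2 µM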;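 note: 0% = DMSO untreated growth and 100% = chloroquine plus artemisinin killed control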); conditions: P. falciparum Dd2 in RBCs, LDH growth readout, 72 h; at 2 µM; active compounds read high
# [2] = HepG2 cytotoxicity, primary screen, cytotoxicity control for P. falciparum antimalarial project, cell-based, ATP luminescence (AID 2303;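 active = inhibition above 50%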;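 note: 0% = DMSO wells and 100% = digitonin-killed cells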); conditions: HepG2 viability, 24-48 h, at 10 µM, active compounds read high
# [3] = target: L-lactate dehydrogenase (Plasmodium falciparum (isolate CDC / Honduras)) (UniProt Q27743); experiment: PfLDH activity inhibition – cell lysate, 3D7 strain, counter-screen for P. falciparum growth inhibition project (AID 2304);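 note: 0% = vehicle and 100% = reference inhibitor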; conditions: P. falciparum 3D7 crude extract, LDH APAD/NBT absorbance; at 2 µM; active compounds read high
# [4] = inhibition of 3D7 malaria parasite growth – strain 3D7 (AID 2306);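 note: 0% = DMSO wells and 100% = chloroquine plus artemisinin control wells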; conditions: P. falciparum 3D7 erythrocytic growth, LDH absorbance, 72 h; at 2 µM; active compounds read high
# [5] = target: Calcium-dependent protein kinase 1 (Plasmodium falciparum (isolate 3D7)) (UniProt P62344); experiment: PfCDPK1 kinase inhibitors, biochemical, TCAMS library (AID 1159585; cut-off not given, nearly all actives have IC50 up to about 0.98 µM;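 note: inhibitors leave more ATP so luminescence rises with inhibition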); conditions: recombinant PfCDPK1, Kinase-Glo ATP depletion luminescence
# [6] = target: Plasmodium falciparum protein kinase 6 (PK6, PF3D7_1337100) (UniProt Q8IDW1); experiment: PfPK6 kinase inhibitors, biochemical, TCAMS library (AID 1159586); conditions: recombinant PfPK6, Kinase-Glo ATP depletion luminescence
# [7] = target: Protein kinase 7 (PK7), Plasmodium falciparum 3D7 (PF3D7_0213400) (UniProt Q7YTF7); experiment: inhibition of Plasmodium PK7 catalytic activity – biochemical, TCAMS antimalarial set, Kinase-Glo luminescence (AID 1159587); conditions: recombinant PfPK7, Kinase-Glo ATP depletion luminescence
# [8] = target: Calcium-dependent protein kinase 4 (Plasmodium falciparum (isolate 3D7)) (UniProt Q8IBS5); experiment: PfCDPK4 kinase inhibitors, biochemical, TCAMS library (AID 1159588; cut-off not given, nearly all actives have IC50 up to about 0.91 µM); conditions: recombinant PfCDPK4, Kinase-Glo ATP depletion luminescence
# Sequence of Calcium-dependent protein kinase 4 (Plasmodium falciparum (isolate 3D7)) (Q8IBS5 whole entry, looked up): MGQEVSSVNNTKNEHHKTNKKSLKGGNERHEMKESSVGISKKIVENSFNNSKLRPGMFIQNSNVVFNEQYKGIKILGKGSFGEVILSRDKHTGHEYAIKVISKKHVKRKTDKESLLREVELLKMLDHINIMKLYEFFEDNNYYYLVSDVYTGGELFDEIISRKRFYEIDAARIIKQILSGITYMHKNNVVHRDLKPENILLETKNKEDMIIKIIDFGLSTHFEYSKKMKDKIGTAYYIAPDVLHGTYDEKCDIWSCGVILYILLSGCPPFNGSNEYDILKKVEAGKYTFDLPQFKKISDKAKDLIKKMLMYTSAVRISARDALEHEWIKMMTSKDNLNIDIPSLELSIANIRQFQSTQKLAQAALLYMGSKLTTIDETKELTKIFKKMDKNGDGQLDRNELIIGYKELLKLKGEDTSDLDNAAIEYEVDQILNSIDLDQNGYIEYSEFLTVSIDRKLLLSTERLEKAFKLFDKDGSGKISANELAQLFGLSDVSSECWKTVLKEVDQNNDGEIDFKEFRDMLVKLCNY
# Sequence of Calcium-dependent protein kinase 1 (Plasmodium falciparum (isolate 3D7)) (P62344 whole entry, looked up): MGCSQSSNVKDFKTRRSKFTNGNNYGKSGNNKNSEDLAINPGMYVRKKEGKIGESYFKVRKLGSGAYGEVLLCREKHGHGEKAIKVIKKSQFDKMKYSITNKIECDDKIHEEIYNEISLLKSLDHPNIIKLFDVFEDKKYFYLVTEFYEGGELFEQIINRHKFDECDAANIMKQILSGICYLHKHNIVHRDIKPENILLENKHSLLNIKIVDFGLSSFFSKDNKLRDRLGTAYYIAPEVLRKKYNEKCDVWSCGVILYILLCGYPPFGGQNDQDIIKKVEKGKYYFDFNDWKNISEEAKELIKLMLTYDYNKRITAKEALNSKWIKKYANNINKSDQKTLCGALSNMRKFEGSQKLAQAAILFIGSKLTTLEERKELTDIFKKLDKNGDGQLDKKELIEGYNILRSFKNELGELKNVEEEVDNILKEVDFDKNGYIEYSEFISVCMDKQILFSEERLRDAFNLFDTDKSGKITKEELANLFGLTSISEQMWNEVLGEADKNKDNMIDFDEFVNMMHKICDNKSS
# Sequence of Plasmodium falciparum protein kinase 6 (PK6, PF3D7_1337100) (Q8IDW1 1-305): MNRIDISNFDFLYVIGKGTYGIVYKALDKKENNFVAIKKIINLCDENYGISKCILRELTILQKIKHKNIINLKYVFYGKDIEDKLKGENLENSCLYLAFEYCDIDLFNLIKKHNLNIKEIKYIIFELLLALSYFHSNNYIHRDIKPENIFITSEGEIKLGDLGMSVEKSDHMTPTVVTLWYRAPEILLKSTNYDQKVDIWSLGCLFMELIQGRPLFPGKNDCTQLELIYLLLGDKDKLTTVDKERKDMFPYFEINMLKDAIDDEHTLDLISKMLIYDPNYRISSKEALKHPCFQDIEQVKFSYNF
# Sequence of L-lactate dehydrogenase (Plasmodium falciparum (isolate CDC / Honduras)) (Q27743 whole entry, looked up): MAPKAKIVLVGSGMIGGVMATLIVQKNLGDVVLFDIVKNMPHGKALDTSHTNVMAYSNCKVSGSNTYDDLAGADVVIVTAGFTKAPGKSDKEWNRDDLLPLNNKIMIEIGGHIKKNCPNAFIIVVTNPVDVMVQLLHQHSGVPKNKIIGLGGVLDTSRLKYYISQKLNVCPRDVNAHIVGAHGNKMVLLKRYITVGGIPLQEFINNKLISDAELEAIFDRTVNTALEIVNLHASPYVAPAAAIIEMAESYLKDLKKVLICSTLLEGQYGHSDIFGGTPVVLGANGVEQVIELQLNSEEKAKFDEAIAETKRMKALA
# Sequence of Protein kinase 7 (PK7), Plasmodium falciparum 3D7 (PF3D7_0213400) (Q7YTF7 1-343): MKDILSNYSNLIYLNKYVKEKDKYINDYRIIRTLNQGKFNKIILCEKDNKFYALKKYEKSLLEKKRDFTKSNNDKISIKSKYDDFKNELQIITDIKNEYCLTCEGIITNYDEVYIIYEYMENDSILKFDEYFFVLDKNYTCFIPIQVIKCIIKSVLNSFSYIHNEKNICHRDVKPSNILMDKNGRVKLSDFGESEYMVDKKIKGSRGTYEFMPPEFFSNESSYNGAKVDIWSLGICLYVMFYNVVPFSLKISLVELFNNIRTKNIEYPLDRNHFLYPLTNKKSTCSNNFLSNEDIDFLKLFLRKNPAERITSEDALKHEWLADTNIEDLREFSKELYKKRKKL
SMILES,growth inhibition [1],inhibition [2],inhibition [3],growth inhibition [4],outcome [5],outcome [6],outcome [7],outcome [8]
CC(C)(CNCc1ccc(C(F)(F)F)cc1)c1nc(-c2ccc(Cl)c(O)c2)c(-c2ccncc2)[nH]1,98% (active),42%,-1%,101% (active),inactive,inactive,inactive,inactive
COCCn1c(-c2cccc(Cl)c2)nn(-c2ccc([N+](=O)[O-])cc2C#N)c1=S,100% (active),7%,0%,100% (active),inactive,inactive,inactive,inactive
O=C(Nc1ccc(Cl)cc1)c1ccc(CN2CCCN(Cc3ccsc3)CC2)cc1,1%,48%,4%,88% (active),inactive,inactive,inactive,inactive
COc1ccc(-c2onc(C(F)(F)F)c2-c2ccc(Br)cc2)c(O)c1,77% (active),7%,4%,99% (active),inactive,inactive,inactive,inactive
COc1cc(CNC[C@@H](O)[C@H](Cc2ccccc2)NC(=O)c2cc(OC(C)C)cc(N3CCCCS3(=O)=O)c2)cc(OC)c1,94% (active),7%,4%,100% (active),inactive,inactive,inactive,inactive
CCCOc1cc(OCCC)cc(-c2cc(=O)c3ccccc3[nH]2)c1,96% (active),33%,-2%,99% (active),inactive,inactive,inactive,inactive
CC(=NN=C(N)N)c1ccc2c(ccc3ccccc32)c1,15%,47%,8%,100% (active),inactive,inactive,inactive,inactive
COc1cc(NC(=O)Nc2ccc(Br)cc2C(=O)Nc2ccc(Br)cc2)cc(OC)c1OC,98% (active),-4%,7%,99% (active),inactive,inactive,inactive,inactive
O=C(NC1CCCCN(Cc2ccccc2O)C1)c1cccc(Cl)c1 (stereo not drawn),30%,15%,-4%,86% (active),inactive,inactive,inactive,inactive
O=C(NCc1ccc(F)cc1)Nc1ccc(-c2ccc(-c3nc4ccccc4[nH]3)cc2)cc1,98% (active),43%,4%,101% (active),inactive,inactive,inactive,inactive
COc1ccc(OC)c(NC(=O)CSc2nc(-c3ccccc3Cl)ns2)c1,32%,-8%,-1%,95% (active),inactive,inactive,inactive,inactive
CCCCNC(=O)c1[nH]c2c(NC(=O)COc3ccccc3)cccc2c1-c1cccc(NC(=O)C(N)CO)c1 (stereo not drawn),-3%,11%,-3%,87% (active),inactive,inactive,inactive,inactive
O=C(NCCc1ccccc1)N(Cc1ccccc1-c1ccc(CNC2CCCC2)cc1)C1CCN(Cc2ccccc2)CC1,95% (active),96% (active),1%,96% (active),inactive,inactive,inactive,inactive
CN(C)CCCNC(=O)c1ccccc1Sc1ccccc1C#N,3%,11%,2%,89% (active),inactive,inactive,inactive,inactive
COc1cc2nc(NCCc3ccccc3)nc(NCc3nccs3)c2cc1OC,93% (active),1%,0%,99% (active),inactive,inactive,inactive,inactive
COc1ccc(CNC(=O)Nc2cc3cc(-c4ccc(CN(C)C)cc4)ccc3n3c(C)nnc23)cc1,80% (active),99% (active),-4%,93% (active),inactive,inactive,inactive,inactive
CN(C)CCCOc1ccc(CN2CC[C@H](NC(=O)c3ccc(Cl)c(Cl)c3)C2)cc1Cl,35%,65% (active),1%,100% (active),inactive,inactive,inactive,inactive
COc1ccc(C=Cc2cc(N)c3ccccc3n2)cc1,16%,38%,5%,93% (active),inactive,inactive,inactive,inactive
CN(C)CCNCc1ccc(-c2ccc(-c3nc4ccc(F)cc4[nH]3)cc2)cc1,99% (active),8%,-4%,101% (active),inactive,inactive,inactive,inactive
N#Cc1ccc(CN2CCC(Oc3ccc(NC(=O)c4cccs4)cc3)C2)cc1 (stereo not drawn),65% (active),5%,1%,82% (active),inactive,inactive,inactive,inactive
COc1c(C2CCN(CCCCNC(=O)c3ccc(-c4ccc(Cl)cc4)cc3)CC2)ccc2c1C(C)(C)CCC2(C)C,42%,94% (active),1%,95% (active),inactive,inactive,inactive,inactive
